Assay outcomes as filed in PubChem.
TPT1 inh: inhibitors of Candida albicans tRNA 2'-phosphotransferase TPT1 | recombinant caTPT1, FP RNA substrate dephosphorylation | inhibition, % at 5 µM | 300,000 compounds, 0.81% hits | AID 1962;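 active means inhibition above the mean of all tested compounds plus 3 SD, set per screening campaign, cut at about 24% in these data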;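 further: plate controls were DMSO alone for no effect and ferristatin control at 100 nM for full effect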
CRFBP-R2 agonist: agonists of human CRF-binding protein/CRF-R2 receptor complex. HEK293 CRF-R2/CRF-BP, calcium dye fluorescence (FLIPR); percent of saturating CRF peptide response. activation, % at 13.2 µM. 350,000 compounds, 0.46% hits. AID 588473;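 active means activation of at least 50%, plus an integration ratio under a set limit after plate pattern correction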;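 further: plate controls were neutral control wells without compound for no effect and CRF at EC100 for full effect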
IDE cell activ: IDE (human) activation, cell-based; 340,000 compounds, 0.073% hits; P14735; HEK cells, FAbeta-B cleavage, fluorescence polarization; 0% vehicle, 100% cell-free pure enzyme wells; activation, % at 5.96 µM;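 active means activation above the mean of all tested compounds plus 3 SD, set per screening campaign, cut at about 17% in these data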
Target sequence (P14735 whole entry, looked up): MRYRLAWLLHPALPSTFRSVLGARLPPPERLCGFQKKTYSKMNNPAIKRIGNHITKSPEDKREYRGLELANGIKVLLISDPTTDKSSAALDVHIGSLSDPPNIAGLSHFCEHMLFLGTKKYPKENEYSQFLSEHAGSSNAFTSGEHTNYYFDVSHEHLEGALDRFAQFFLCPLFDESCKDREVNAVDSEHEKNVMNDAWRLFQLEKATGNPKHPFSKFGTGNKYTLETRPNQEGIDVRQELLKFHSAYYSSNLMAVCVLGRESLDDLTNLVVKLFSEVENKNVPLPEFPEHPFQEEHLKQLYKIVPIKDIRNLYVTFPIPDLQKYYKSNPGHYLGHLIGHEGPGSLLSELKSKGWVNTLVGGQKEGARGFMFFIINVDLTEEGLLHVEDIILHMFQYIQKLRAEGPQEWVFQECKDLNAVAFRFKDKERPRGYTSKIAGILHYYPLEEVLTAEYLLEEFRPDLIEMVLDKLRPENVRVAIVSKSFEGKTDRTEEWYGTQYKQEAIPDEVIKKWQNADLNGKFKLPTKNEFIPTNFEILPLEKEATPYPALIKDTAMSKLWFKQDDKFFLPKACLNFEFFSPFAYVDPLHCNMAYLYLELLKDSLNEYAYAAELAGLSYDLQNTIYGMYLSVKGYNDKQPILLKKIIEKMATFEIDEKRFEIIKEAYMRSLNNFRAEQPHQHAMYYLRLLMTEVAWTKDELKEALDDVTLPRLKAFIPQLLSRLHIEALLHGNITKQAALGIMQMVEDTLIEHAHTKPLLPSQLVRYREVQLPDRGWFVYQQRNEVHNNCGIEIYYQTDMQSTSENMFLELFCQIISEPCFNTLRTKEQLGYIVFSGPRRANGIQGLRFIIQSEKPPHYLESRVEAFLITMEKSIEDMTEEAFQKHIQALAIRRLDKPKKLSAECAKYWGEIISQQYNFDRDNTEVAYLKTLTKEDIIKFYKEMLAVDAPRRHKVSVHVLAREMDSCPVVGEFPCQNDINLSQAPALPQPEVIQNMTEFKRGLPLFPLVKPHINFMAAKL
Myeloid diff 2: compounds promoting myeloid differentiation; ER-HoxA9 myeloid progenitors, lysozyme-GFP differentiation, flow cytometry; calls only at 10 µM; 360,000 compounds, 1% hits; AID 624256;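 active means normalized GFP-positive differentiation at or above the plate's own cutoff, the solvent-only control mean plus 3 SD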;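 further: cells exposed to compound for four days before flow analysis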
IDE cell inh: cellular human IDE inhibition. AID 434962. inhibition, % at 5.59 µM. P14735. HEK cells, FAbetaB cleavage, fluorescence polarization. 320,000 compounds, 0.41% hits;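 active means percent inhibition above the average of all tested compounds plus 3 SD, set per screening campaign, cut at about 16% in these data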;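 further: IDE supplied by intact live HEK cells; FP after avidin binding of uncleaved biotin substrate so inhibition keeps polarization high; 0% = DMSO wells and 100% = 60 µM reference IDE inhibitor Ii1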
CRFBP-R2 block: CRF-BP/CRF-R2 complex antagonism; HEK293 CRF-R2/CRF-BP, CRF-induced calcium fluorescence; inhibition, % at 11.8 µM; 350,000 compounds, 0.59% hits;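 active means inhibition of the ligand-induced calcium signal above about 50% at the single tested concentration, limit read from the data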
An asterisk follows results filed as active. In the library only some 2.6% were active in any assay of this set; here they are far more common.

How did O=C(CSc1nc(=O)n(CCCN2CCOCC2)c2c1CCCC2)Nc1cccc(Cl)c1 do in these assays?
TPT1 inh: -2; CRFBP-R2 agonist: -2; IDE cell activ: -4; Myeloid diff 2: inactive; IDE cell inh: -7; CRFBP-R2 block: 8

What do the screens show for `Cc1ccc(C2C(C(=O)c3cccs3)=C(O)C(=O)N2c2nnc(C)s2)cc1` (stereo not given)?
TPT1 inh: -22; CRFBP-R2 agonist: 134*; IDE cell activ: -1; IDE cell inh: 4; CRFBP-R2 block: -75

Results for CCCn1nc([N+](=O)[O-])c(C(C#N)c2nc3ccccc3s2)c(Cl)c1=O (stereo not given) ?
TPT1 inh: 0; CRFBP-R2 agonist: 46; IDE cell activ: 10; Myeloid diff 2: inactive; IDE cell inh: -1; CRFBP-R2 block: 69*

How did CC(=O)c1ccc(NC(=O)C(C)OC(=O)C2CCN(c3ccc(C(F)(F)F)cn3)CC2)cc1 (stereo not given) do in these assays?
TPT1 inh: 1; CRFBP-R2 agonist: -1; IDE cell activ: -4; Myeloid diff 2: inactive; IDE cell inh: -10; CRFBP-R2 block: 4

How did COc1ccccc1C/C(N)=N/OC(=O)COc1ccc(C)cc1C do in these assays?
TPT1 inh: -5; CRFBP-R2 agonist: -2; IDE cell activ: -3; Myeloid diff 2: inactive; IDE cell inh: 10; CRFBP-R2 block: 54*

Results for CC1CCC(NC(=O)CCN2C(=O)C3CC=CCC3C2=O)CC1 (stereo not given) ?
CRFBP-R2 agonist: -1; IDE cell activ: 1; Myeloid diff 2: inactive; IDE cell inh: -3; CRFBP-R2 block: 106*

How did Nc1c(/C=C2/C=CC(=O)C(O)=C2)c(=O)nc2sc(CC(=O)N3CCOCC3)nn12 do in these assays?
CRFBP-R2 agonist: -1; IDE cell activ: -5; Myeloid diff 2: inactive; CRFBP-R2 block: -4

Results for O=C(O)CCN1C(=O)/C(=C2\C(=O)N(Cc3ccccc3Cl)c3ccccc32)SC1=S ?
IDE cell activ: -2; Myeloid diff 2: active

How did O=C(CSC1=NC2(CCCCC2)N=C1c1ccccc1)Nc1ccc2c(c1)OCCO2 do in these assays?
TPT1 inh: -1; CRFBP-R2 agonist: -1; IDE cell activ: 1; Myeloid diff 2: active; IDE cell inh: -2; CRFBP-R2 block: -35

What do the screens show for `COc1ccc(C2C(C#N)=C(C)NC(C)=C2C(=O)OC(C)C)c(OC)c1` (stereo not given)?
TPT1 inh: -1; CRFBP-R2 agonist: 3; IDE cell activ: -7; Myeloid diff 2: inactive; IDE cell inh: -6; CRFBP-R2 block: -40

How did C/C(=N\NC(=O)c1ccncc1)c1cc2ccccc2oc1=O do in these assays?
TPT1 inh: 5; CRFBP-R2 agonist: 0; IDE cell activ: 4; Myeloid diff 2: inactive; IDE cell inh: -1; CRFBP-R2 block: -9

Results for O=C(COC(=O)c1cc(=O)[nH]c(=O)[nH]1)Nc1cccc(Cl)c1 ?
CRFBP-R2 agonist: -1; IDE cell activ: 0; Myeloid diff 2: inactive; IDE cell inh: -2; CRFBP-R2 block: 6

Results for CCc1c(C#N)c(SCCC(=O)Nc2ccc(OC)cc2)nc2c1C(=O)CC(C)(C)C2 ?
TPT1 inh: 2; CRFBP-R2 agonist: -1; IDE cell activ: 0; Myeloid diff 2: inactive; IDE cell inh: 3; CRFBP-R2 block: 25

What do the screens show for `O=C(NC1(C(F)(F)F)C(=O)Nc2c1c(=O)[nH]c(=O)n2Cc1ccccc1)c1ccc(Cl)cc1` (stereo not given)?
TPT1 inh: -4; CRFBP-R2 agonist: 0; IDE cell activ: 3; Myeloid diff 2: inactive; IDE cell inh: -4; CRFBP-R2 block: 62*

What do the screens show for `CCOc1ccc(-n2c(SCC(=O)NCc3ccco3)nc3ccccc3c2=O)cc1`?
TPT1 inh: 0; CRFBP-R2 agonist: 1; IDE cell activ: 0; Myeloid diff 2: inactive; IDE cell inh: -8; CRFBP-R2 block: -8

How did O=C1/C(=C\c2ccc(Cl)cc2)CCC1CNc1ccc(Cl)cc1 (stereo not given) do in these assays?
CRFBP-R2 agonist: 10; IDE cell activ: -12; Myeloid diff 2: active; CRFBP-R2 block: -13

Results for Fc1ccc(-n2cc(-c3ccccc3)[n+]3c2SCC3)cc1 ?
TPT1 inh: 2; CRFBP-R2 agonist: 0; IDE cell activ: -1; Myeloid diff 2: inactive; IDE cell inh: 4; CRFBP-R2 block: -4

How did CCn1c(SCc2c(F)cccc2Cl)nnc1-c1ccco1 do in these assays?
TPT1 inh: 0; CRFBP-R2 agonist: -1; IDE cell activ: 3; Myeloid diff 2: inactive; IDE cell inh: 2; CRFBP-R2 block: 5

How did O=C(/C=C/c1ccc([N+](=O)[O-])s1)N1CCCC1 do in these assays?
TPT1 inh: 1; CRFBP-R2 agonist: 1; IDE cell activ: 3; Myeloid diff 2: active; IDE cell inh: 2; CRFBP-R2 block: 14

Results for Cc1ccc(NS(=O)(=O)c2ccc3c(c2)C(=O)c2ccccc2C3=O)c(C)c1 ?
TPT1 inh: -2; CRFBP-R2 agonist: 1; IDE cell activ: 8; Myeloid diff 2: inactive; IDE cell inh: -3; CRFBP-R2 block: 7

What do the screens show for `Nc1nc(Cl)cc(N2CCOCC2)n1`?
TPT1 inh: -2; CRFBP-R2 agonist: 0; IDE cell activ: 7; Myeloid diff 2: inactive; IDE cell inh: 10; CRFBP-R2 block: -13

What do the screens show for `COCc1ccc(CN2CCCC(C(=O)Nc3ccc(-c4cscn4)cc3)C2)o1` (stereo not given)?
TPT1 inh: 0; CRFBP-R2 agonist: 2; IDE cell activ: 5; Myeloid diff 2: inactive; IDE cell inh: 7; CRFBP-R2 block: -11

Results for CCCCOc1ccccc1C1C(C(=O)OC)=CN(CC)C=C1C(=O)OC ?
TPT1 inh: -2; CRFBP-R2 agonist: 0; IDE cell activ: 3; Myeloid diff 2: inactive; IDE cell inh: 1; CRFBP-R2 block: 59*

What do the screens show for `CC1CCCCC1N1CN=C(Nc2nc3ccccc3s2)NC1` (stereo not given)?
TPT1 inh: -1; CRFBP-R2 agonist: 0; IDE cell activ: -1; Myeloid diff 2: active; IDE cell inh: 1; CRFBP-R2 block: -7

What do the screens show for `O=S(=O)(c1ccc(N2CCCC2)cc1)C(F)(F)F`?
TPT1 inh: 6; CRFBP-R2 agonist: 1; IDE cell activ: 2; Myeloid diff 2: active; IDE cell inh: -1; CRFBP-R2 block: -5

How did CCCSc1cc(NCCOC(=O)CCC)c([N+](=O)[O-])c2nonc12 do in these assays?
TPT1 inh: 1; CRFBP-R2 agonist: -3; IDE cell activ: -2; Myeloid diff 2: inactive; IDE cell inh: -2; CRFBP-R2 block: 34

Results for Cc1ccc(-c2nnc3n2N=C(c2ccccc2Br)CS3)cc1 ?
TPT1 inh: -1; CRFBP-R2 agonist: -2; IDE cell activ: -5; Myeloid diff 2: inactive; IDE cell inh: -3; CRFBP-R2 block: 11

How did CCCC(=O)N(c1ccc(OCC)cc1)S(=O)(=O)c1ccc2c3c(cccc13)C(=O)N2C do in these assays?
TPT1 inh: 0; CRFBP-R2 agonist: 2; IDE cell activ: 3; Myeloid diff 2: active; IDE cell inh: -1; CRFBP-R2 block: 4
